Values without a mark were called inactive. No rule for the calls is given here.

This experiment concerns Phorbol Ester. The experiment in a line: selectivity profile across receptors and CYP450s – biochemical, Ricerca HitProfilingScreen, CYP450, set 2, selectivity assay for S1P4 agonist project, profiling panel (AID 540332). Conditions: at 30 µM; active compounds read high.

By inhibition is commonly meant the relative decrease from the control value, in per cent. `COCCN=C1S/C(=C\c2cc(C)n(-c3ccc(F)cc3F)c2C)C(=O)N1C`: the inhibition was 2%.

The record behind these values is PubChem BioAssay AID540332 (The Scripps Research Institute Molecular Screening Center, 2011).
